The text below walks through data of PubChem BioAssay.

A short description of assay [1]: E. coli DRC41 culture turbidity changes, primary screen, E. coli filamentation inducer project, strain DRC41, OD650, 48 h (AID 1152).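 Further: E. coli MC1000 strain DRC41 lacking acrAB efflux pump and sulA.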 The following applies: E. coli DRC41 (acrAB sulA), higher = more signal, called active from +8 up or from −8 down.
A short description of assay [2]: small-molecule binders of probe aLefty1, primary screen, biochemical, small-molecule microarray, 635/667 nm fluorescence (AID 1153).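 Further: score merges spot fluorescence with signal-to-noise ratio from the scanned slide images.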 The following applies: higher = more signal.
Assay [3] can be described thus: PSAC antagonists in infected red cells, primary screen, cell-based, P. falciparum Indochina, OD700, 1 h (AID 1154). Conditions: P. falciparum Indochina infected RBC osmotic lysis, higher = more signal, called active from +8 up or from −8 down.
A short description of assay [4]: PSAC antagonists in infected red cells, primary screen, cell-based, P. falciparum Indochina, OD700, 2 h (AID 1155).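 Further: lysis reports solute entry through the parasite surface anion channel PSAC; channel blockers reduce lysis of infected cells.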 The following applies: P. falciparum Indochina infected erythrocytes, osmotic lysis OD700; higher = more signal, called active from +8 up or from −8 down.
The nature of assay [5]: osmotic lysis modulators in infected erythrocytes, primary screen, PSAC antagonist project, cell-based, P. falciparum Indochina, OD700, 3 h (AID 1156). The following applies: higher = more signal, called active from +8 up or from −8 down.
The nature of assay [6]: PSAC antagonists in infected red cells, primary screen, cell-based, P. falciparum Indochina, OD700, 18 h (AID 1157). Conditions: P. falciparum Indochina infected erythrocytes, osmotic lysis OD700, 18 h; higher = more signal, called active from +8 up or from −8 down.
The nature of assay [7]: modulators of S6 phosphorylation in cells, primary screen, cell-based, A549, cytoblot, luminescence, serum-stimulated (AID 1158).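 Further: serum-stimulated A549 lung adenocarcinoma cells; signal is phosphorylated S6 detected by cytoblot immunostaining with HRP secondary.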 Conditions: A549 phospho-S6 cytoblot, 5 h, higher = more signal.
Assay [8] deals with NADPH oxidase 2 (Homo sapiens) (UniProt P04839). In words: NOX2-dependent H2O2 signal modulators, primary screen, NOX inhibitor project, cell-based, HEK293-NOX2, PMA-stimulated, Amplex Red fluorescence (AID 1159). Further: test concentration not given here. Conditions: 45 min, higher = more signal, called active from +8 up or from −8 down.
The target of assay [9] is NADPH oxidase 4 (Homo sapiens) (UniProt Q9NPH5). The assay is described as follows: NOX4-dependent H2O2 signal modulators, primary screen, NOX inhibitor project, cell-based, HEK293-NOX4, tetracycline-induced, Amplex Red fluorescence (AID 1160). The following applies: 45 min, higher = more signal, called active from +8 up or from −8 down.
Assay [10] has as its target NADPH oxidase 5 (Homo sapiens) (UniProt Q96PH1). In words: NOX5-dependent H2O2 signal modulators, primary screen, NOX inhibitor project, cell-based, HEK293-NOX5, Amplex Red fluorescence (AID 1161). Conditions: HEK293-NOX5, ionomycin, 45 min, higher = more signal.
A short description of assay [11]: A549 cell viability effects, profiling panel, calcein-AM fluorescence, 48 h, basal (AID 1162). Further: test concentration not given here. Conditions: higher = more signal.
Assay [12] can be described thus: adipocyte viability effects, profiling panel, cell-based, 3T3-L1 adipocytes, calcein-AM fluorescence, 48 h, basal (AID 1163). Further: test concentration not given here. Conditions: 3T3-L1 adipocytes viability, higher = more signal.
Assay [13] is described as follows: HepG2 cell viability effects, profiling panel, calcein-AM fluorescence, 48 h, basal (AID 1164). Further: test concentration not given here. Conditions: higher = more signal.
Assay [14] in a line: MM1S cell viability effects, profiling panel, calcein-AM fluorescence, 48 h, basal (AID 1165).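 Further: viability of MM1S multiple myeloma cells under basal unstimulated conditions; test concentration not given here.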 Conditions: higher = more signal.
Assay [15] is described as follows: basal RPMI8226 viability, no added stimulus, profiling panel, cell-based, calcein-AM fluorescence, 48 h, PK04 Diversity Set (AID 1166).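 Further: cells grown under basal conditions without added stimulus; test concentration not given here.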 The following applies: RPMI8226 myeloma viability, higher = more signal.
Assay [16] can be described thus: basal HepG2 mitochondrial membrane potential changes, profiling panel, cell-based, JC-1 fluorescence, 24 h, 100 nL compound (AID 1167). Further: test concentration not given here. The following applies: higher = more signal.
A short description of assay [17]: basal 3T3-L1 adipocyte mitochondrial potential changes, profiling panel, cell-based, JC-1 fluorescence, 3T3-L1 adipocytes, 24 h, 100 nL compound (AID 1168). Further: test concentration not given here. Conditions: JC-1 mitochondrial fluorescence, higher = more signal, called active from +8 up or from −8 down.
The nature of assay [18]: basal RPMI8226 mitochondrial membrane potential changes, profiling panel, cell-based, JC-1 fluorescence, 24 h, 100 nL compound (AID 1169). Further: test concentration not given here. Conditions: RPMI8226 myeloma, JC-1 mitochondrial potential fluorescence, higher = more signal.
Assay [19] in a line: basal MM1S mitochondrial membrane potential changes, profiling panel, cell-based, JC-1 fluorescence, 24 h, 100 nL compound (AID 1170). Further: test concentration not given here. The following applies: higher = more signal.
Assay [20] can be described thus: A549 lung cancer cell viability effects, profiling panel, resazurin fluorescence, 24 h, PK04 Diversity Set (AID 1171). Further: test concentration not given here. The following applies: higher = more signal, called active from +8 up or from −8 down.

Calls of active or inactive are those of the source.

Sequence of NADPH oxidase 2 (Homo sapiens) (P04839 whole entry, looked up): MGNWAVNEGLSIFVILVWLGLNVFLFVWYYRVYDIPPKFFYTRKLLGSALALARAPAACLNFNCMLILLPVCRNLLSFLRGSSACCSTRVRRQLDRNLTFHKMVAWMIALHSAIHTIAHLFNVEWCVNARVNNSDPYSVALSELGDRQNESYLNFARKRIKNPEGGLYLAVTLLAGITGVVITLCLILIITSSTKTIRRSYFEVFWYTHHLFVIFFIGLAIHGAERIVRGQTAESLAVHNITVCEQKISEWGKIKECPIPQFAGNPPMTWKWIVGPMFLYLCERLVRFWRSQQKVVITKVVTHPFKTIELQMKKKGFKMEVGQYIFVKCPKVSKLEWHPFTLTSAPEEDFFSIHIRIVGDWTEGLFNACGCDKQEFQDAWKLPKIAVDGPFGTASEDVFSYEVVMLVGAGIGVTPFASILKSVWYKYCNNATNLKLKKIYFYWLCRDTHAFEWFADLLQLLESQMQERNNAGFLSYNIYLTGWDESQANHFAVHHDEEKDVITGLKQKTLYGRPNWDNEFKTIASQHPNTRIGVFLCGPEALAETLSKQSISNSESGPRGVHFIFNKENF
Sequence of NADPH oxidase 4 (Homo sapiens) (Q9NPH5 whole entry, looked up): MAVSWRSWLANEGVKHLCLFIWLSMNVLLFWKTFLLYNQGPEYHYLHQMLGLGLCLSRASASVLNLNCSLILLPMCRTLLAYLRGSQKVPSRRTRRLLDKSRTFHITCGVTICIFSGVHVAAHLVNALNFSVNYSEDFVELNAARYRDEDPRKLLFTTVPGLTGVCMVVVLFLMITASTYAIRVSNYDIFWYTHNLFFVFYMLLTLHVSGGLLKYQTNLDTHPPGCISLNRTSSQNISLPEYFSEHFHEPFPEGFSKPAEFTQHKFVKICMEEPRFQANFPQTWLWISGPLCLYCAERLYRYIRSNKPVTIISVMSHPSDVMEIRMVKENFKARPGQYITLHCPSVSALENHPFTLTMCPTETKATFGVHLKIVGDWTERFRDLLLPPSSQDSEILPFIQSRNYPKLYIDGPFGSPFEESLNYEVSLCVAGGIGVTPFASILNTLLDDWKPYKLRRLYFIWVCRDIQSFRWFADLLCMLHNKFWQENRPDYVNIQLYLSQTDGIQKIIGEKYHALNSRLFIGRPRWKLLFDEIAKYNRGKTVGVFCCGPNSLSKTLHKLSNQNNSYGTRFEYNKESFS
Sequence of NADPH oxidase 5 (Homo sapiens) (Q96PH1 whole entry, looked up): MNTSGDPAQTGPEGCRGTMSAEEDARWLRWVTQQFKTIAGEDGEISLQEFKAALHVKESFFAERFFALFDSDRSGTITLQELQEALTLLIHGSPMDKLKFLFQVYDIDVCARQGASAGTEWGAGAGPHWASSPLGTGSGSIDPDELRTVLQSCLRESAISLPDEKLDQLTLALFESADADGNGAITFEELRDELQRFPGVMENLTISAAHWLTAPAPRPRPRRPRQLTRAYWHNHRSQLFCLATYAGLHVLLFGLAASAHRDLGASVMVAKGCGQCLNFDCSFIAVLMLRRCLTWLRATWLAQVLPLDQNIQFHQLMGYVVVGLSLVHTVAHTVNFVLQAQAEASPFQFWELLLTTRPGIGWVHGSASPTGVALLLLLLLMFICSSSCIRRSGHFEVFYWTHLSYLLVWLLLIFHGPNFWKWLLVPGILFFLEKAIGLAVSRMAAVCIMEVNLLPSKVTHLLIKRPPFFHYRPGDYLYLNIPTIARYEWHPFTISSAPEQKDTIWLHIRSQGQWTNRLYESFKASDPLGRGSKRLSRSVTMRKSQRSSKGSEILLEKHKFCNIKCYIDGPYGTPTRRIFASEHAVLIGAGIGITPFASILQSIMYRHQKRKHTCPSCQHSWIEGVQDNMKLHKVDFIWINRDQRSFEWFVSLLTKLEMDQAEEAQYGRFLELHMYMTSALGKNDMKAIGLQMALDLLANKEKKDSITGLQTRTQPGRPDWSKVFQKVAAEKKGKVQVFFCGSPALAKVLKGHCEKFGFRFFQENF

`CCOC(=O)C[C@H]1[C@H](OC(=O)c2cc3ccccc3oc2=O)[C@@H](NC(=O)C2CCCCC2)c2cc(OCCCO)ccc2N1C(=O)Cc1ccc(OC)cc1`: the z-score is -0.926 (inactive) in assay [1]; 2.92 (inactive) in assay [3]; 0.275 (inactive) in assay [4]; 0.722 (inactive) in [5]; 0.328 (inactive) in [6]; 0.0301 in assay [7]. In addition, the z-score in assay [8] is 1.57 (inactive); in assay [9] it was 1.01 (inactive); in assay [10], 1.63; in assay [11], -0.266; in assay [12] it was 0.535; in assay [13], 0.391. Moreover, the z-score in [14] was 0.254; in assay [15], 0.0583; in [16], 0.38; in assay [17], -0.229 (inactive); in assay [18], 0.0411; in assay [19] it was 0.185. Besides, the z-score in assay [20] was -0.545 (inactive). This compound showed a composite z-score in assay [2] of 0.266.
`COCCOC(=O)N1C(=O)[C@@]2(c3cc(C#CCCO)ccc31)[C@H](c1ccc(O)cc1)N1[C@H](c3ccccc3)[C@H](c3ccccc3)OC(=O)[C@H]1[C@@H]2C(=O)N1CCc2cc(OC)c(OC)cc2C1`: the z-score in assay [1] is -0.0188 (inactive); in [3] it was 1.22 (inactive); in assay [4], 0.141 (inactive); in assay [5] it was 0.203 (inactive); in assay [6], 0.286 (inactive); in [7], 0.212. Further, the z-score in [8] was 0.611 (inactive); in assay [9], 0.522 (inactive); in assay [10], 1.02; in [11] it was 1.1; in [12] it was 0.462; in assay [13], 1.04. Moreover, the z-score in [14] is 0.664; in assay [15], 0.113; in [16], 0.374; in [17] it was 0.57 (inactive); in [18] it was -0.253; in [19], -0.602. Also, the z-score in [20] was -0.0256 (inactive). Further, the composite z-score in [2] is 0.469.
As for `C=CCNC(=O)[C@@H]1[C@H]2C(=O)O[C@H](c3ccccc3)[C@H](c3ccccc3)N2[C@H](c2ccc(O)cc2)[C@@]12C(=O)Nc1ccc(C#CC3(O)CCCCCC3)cc12`, the z-score in [1] is -0.418 (inactive); in assay [3] it was 2.35 (inactive); in [4], 0.275 (inactive); in [5], 0.0479 (inactive); in [6], 0.778 (inactive); in [7], -0.339. The z-score in assay [8] is 0.948 (inactive); in [9] it was 0.534 (inactive); in assay [10] it was 1.19; in assay [11], -1.04; in [12], 0.889; in assay [13], -0.522. For the same compound, the z-score in assay [14] was -1.67; in [15], -3.93; in assay [16], -2.28; in assay [17], -0.41 (inactive); in [18], -0.748; in [19], -0.188. The z-score in assay [20] is 0.0696 (inactive). The same compound had a composite z-score in [2] of -0.196.
For `COCCOC(=O)N1C(=O)[C@@]2(c3cc(C#CC4=CCCCC4)ccc31)[C@H](c1ccc(OCCO)cc1)N1[C@H](c3ccccc3)[C@H](c3ccccc3)OC(=O)[C@H]1[C@@H]2C(=O)N1CCCCCCC1`, the z-score is 3.39 (inactive) in assay [1]; 2.24 (inactive) in [3]; 0.742 (inactive) in [4]; 0.171 (inactive) in assay [5]; -0.521 (inactive) in [6]; 2.26 in assay [7]. In addition, the z-score in [8] was 1.44 (inactive); in assay [9], 0.639 (inactive); in [10] it was 1.3; in assay [11], 0.508; in assay [12], 1.35; in assay [13] it was 1.5. Besides, the z-score in assay [14] is 0.177; in assay [15], -0.288; in [16], -0.288; in assay [17], -2.7 (inactive); in [18] it was -1.19; in assay [19] it was -1.21. In [20], the z-score is -2.16 (inactive). Besides, the composite z-score in [2] was determined as 1.85.
For `CC(C)CNC(=O)[C@@H]1c2ccccc2C(=O)N(CC23CC4CC(CC(C4)C2)C3)[C@H]1c1ccc(CO)cc1`, the z-score was 0.075 (inactive) in assay [1]; 0.317 (inactive) in [3]; -0.93 (inactive) in [4]; -0.348 (inactive) in assay [5]; -1.22 (inactive) in assay [6]; 0.84 in [7]. The z-score is -0.234 (inactive) in assay [8]; -0.616 (inactive) in assay [9]; -1.78 in assay [10]; 0.226 in [11]; 0.918 in assay [12]; 0.537 in assay [13]. Further, the z-score is 0.107 in assay [14]; -0.35 in [15]; 1.38 in assay [16]; 1.64 (inactive) in [17]; -0.217 in assay [18]; -0.0634 in assay [19]. The z-score in assay [20] is 0.915 (inactive). Moreover, the composite z-score in assay [2] is -0.0559.
For `C#CCN(C/C=C/c1ccccc1)[C@H](CO[Si](C)(C)C(C)(C)C)c1ccccc1`, the z-score in assay [1] is -0.78 (inactive); in assay [3], 0.829 (inactive); in assay [4], 0.984 (inactive); in assay [5], 1.05 (inactive); in assay [6] it was -0.161 (inactive); in [7], -0.0623. In addition, the z-score was 1.64 (inactive) in assay [8]; 0.447 (inactive) in assay [9]; -0.419 in assay [10]; -0.909 in assay [11]; -0.0156 in [12]; -0.676 in assay [13]. Moreover, the z-score in [14] was -0.848; in assay [15] it was -2.58; in [16], -2.55; in assay [17], 0.155 (inactive); in assay [18], -0.352; in assay [19], 0.653. Further, the z-score in assay [20] was 0.403 (inactive). This compound registered a composite z-score in [2] of -0.346.
As for `CCCCC(O)C1C=CC2C(=O)NC(=O)C2N1Nc1ccccn1` (stereo not given), the z-score was -2.16 (inactive) in assay [1]; -0.162 (inactive) in [3]; 0.387 (inactive) in assay [4]; -0.343 (inactive) in assay [5]; 0.483 (inactive) in [6]; -1.11 in assay [7]. Moreover, the z-score in assay [8] was -1.48 (inactive); in assay [9], -2.5 (inactive); in [10] it was -2.17; in assay [11] it was -0.795; in assay [12], -0.291; in assay [13], 1.18. The z-score in [14] is 0.106; in assay [15] it was 0.0087; in [16], -1.68; in [17], -0.285 (inactive); in [18], 0.617; in [19], -0.00704. Moreover, the z-score in [20] is -0.751 (inactive). The composite z-score in assay [2] was 0.235.
On to `C#CCN([C@H](/C=C/C1CC1)[C@@H](O)Cc1ccccc1)[C@@H](Cc1ccccc1)C(=O)OC`, for which the z-score in assay [1] is 1.3 (inactive); in assay [3] it was 2.62 (inactive); in [4], 1.78 (inactive); in assay [5], -0.345 (inactive); in assay [6] it was 1.28 (inactive); in assay [7], 0.296. Further, the z-score in assay [8] is -0.293 (inactive); in [9], 0.396 (inactive); in assay [10], -2.6; in assay [11] it was -0.509; in assay [12] it was -0.129; in assay [13], -0.0708. Further, the z-score was -1.2 in [14]; -2.55 in assay [15]; 3.34 in [16]; 0.292 (inactive) in [17]; -0.842 in assay [18]; -1.33 in assay [19]. The z-score in assay [20] is 3.31 (inactive). Moreover, in assay [2], the composite z-score amounted to 0.0531.
For the compound `CCCCN1CC=CC23O[C@@H]4C=CCOC(=O)[C@@H]4[C@H]2C(=O)N(CCO)[C@@H]3C1=O` (stereo not given in full), the z-score in [1] was -0.492 (inactive); in assay [3] it was -0.366 (inactive); in [4] it was 0.574 (inactive); in assay [5] it was 0.349 (inactive); in [6], 0.381 (inactive); in assay [7], -0.415. Besides, the z-score in assay [8] is 1.51 (inactive); in assay [9], 1.08 (inactive); in assay [10], 0.669; in assay [11], 0.0738; in [12], -0.426; in assay [13] it was 0.442. For the same compound, the z-score in [14] is -1.05; in [15] it was 0.342; in assay [16] it was -0.454; in assay [17] it was 0.302 (inactive); in [18] it was 0.837; in assay [19], -0.209. Moreover, the z-score in [20] is -0.437 (inactive). The compound also displayed a composite z-score in [2] of 0.175.
